AmpC detergent: qHTS Inhibitors of AmpC Beta-Lactamase (assay with detergent); AmpC hydrolysis of nitrocefin, absorbance 480 nm, 0.01% Triton; Potency, µM (series often up to 114 µM), hits mostly inhibitors; 0.041% of 370,000 active; further: nearly all actives have a fitted effect of over 25% in size
Target sequence (P00811 whole entry, looked up): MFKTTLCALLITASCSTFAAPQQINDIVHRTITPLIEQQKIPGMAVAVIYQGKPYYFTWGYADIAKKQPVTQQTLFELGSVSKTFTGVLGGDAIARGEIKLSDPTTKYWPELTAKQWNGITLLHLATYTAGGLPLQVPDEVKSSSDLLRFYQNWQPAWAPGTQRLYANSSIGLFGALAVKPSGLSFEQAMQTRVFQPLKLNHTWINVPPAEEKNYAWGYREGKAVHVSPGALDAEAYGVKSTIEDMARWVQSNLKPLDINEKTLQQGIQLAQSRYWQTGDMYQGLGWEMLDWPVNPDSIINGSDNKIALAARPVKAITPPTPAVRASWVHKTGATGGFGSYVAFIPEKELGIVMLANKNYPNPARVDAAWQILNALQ
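20 mM phosphate pH 7.0 + 0.01% (detergent screen) or 0.0001% Triton X-100; 5.3 nM AmpC reagent; cpd preinc 15 min RT; nitrocefin (800 uM stock) to start; A480 q20 s × 4 min; Activity was normalised to no-enzyme and no-compound control wells.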
FMDV antiviral: High Throughput Screening for Foot and Mouth Disease Virus Antivirals. FMDV antiviral cell-based qHTS. Potency, µM (highest dose often 57.9 µM), usual class: inhibitors. 1.2% of 410,000 active. AID 1159524, 2015; calls by dose curve; tested in HEK293T cells; further: read-out not given here; nearly all actives have a fitted effect of over 45% in size
AmpC no deterg: qHTS Inhibitors of AmpC Beta-Lactamase (assay without detergent) | AmpC nitrocefin hydrolysis, absorbance 480 nm, 0.0001% Triton | AID 485341, 2010 | P00811 | 0.52% of 330,000 active | Potency, µM (highest dose often 57.1 µM), most hits filed as inhibitors; further: nearly all actives have a fitted effect of over 20% in size
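AmpC (5.3 nM in the dispensed reagent) in 20 mM phosphate pH 7.0 with 0.01% (detergent screen) or 0.0001% Triton X-100 was preincubated with compounds for 15 min at room temperature. Nitrocefin was then added from an 800 uM solution, and hydrolysis was followed at 480 nm.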
HCV inh: qHTS Assay for Inhibitors of Hepatitis C Virus (HCV). AID 651820, 2012. Potency, µM (top dose mostly 41.8 µM), actives largely listed as inhibitors. 3.4% of 340,000 active. Huh7.5.1 HCVcc-Cre infection, luciferase reporter, 44 h
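Seed cells (1,000/well) for 4 h; treat with compound and infect with HCVcc-Cre, moi about 0.5. Incubate 44 h, then detect luciferase activity.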
HCMV inh: qHTS Assay for inhibitors of the human cytomegalovirus (HCMV); HFF cells, HCMV-luciferase reporter, 72 h; stronger effect = lower value; AID 1259415, 2018; activity change, negative = inhibition, % at 57.5 µM; 4.5% of 410,000 active; in the data active means activity change below about -60%; inconclusive means no clear call, values can overlap the other calls; inactive means above about -39%
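Compounds were evaluated in HFFs infected with an HCMV luciferase reporter virus (MOI 1 PFU/cell). Luciferase in lysates collected 72 h post infection served as the replication measure.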
Hits are given with their value; 0 = inactive; ? = inconclusive; - = not tested or not shown. An excerpt weighted towards active compounds, which were near 7.3% of everything screened. Unless noted, the call rests on the fitted dose curve; in most records, active means well fitted curve in the direction sought with a large enough effect; inconclusive means small, poorly fitted or top-dose-only effect, or another doubt; inactive means no such curve, though single readings can be large; an effect the other way counts as inactive or inconclusive.

SMILES	AmpC detergent	FMDV antiviral	AmpC no deterg	HCV inh	HCMV inh
COc1ccccc1C1CN(Cc2c(C)nn(C)c2Cl)Cc2ccccc2O1 (stereo not given)	-	0	-	-	-
O=C(Nc1ccc(F)cc1)c1cc(-c2ccccn2)nc2c(Cl)cccc12	0	0	0	0	?
COc1cc(OC)cc(C(=O)Nc2ccccc2-c2nnn(CC(=O)Nc3cc(C)on3)n2)c1	0	?	0	0	-63
CN(C)c1ccc(NC(=O)Nc2ccc3c(c2)c(=O)n(C)n3Cc2ccccc2)cc1	-	0	-	-	0
Cn1c(=O)oc2ccc(S(=O)(=O)Nc3ccc(Cl)cc3[N+](=O)[O-])cc21	-	-	-	-	-62.3
CCOc1ccc(NC(=O)N(Cc2cn(CC)c3ccccc23)C2CCCCCC2)cc1	0	0	-	-	-87
CCn1cc2nc(SCC(=O)Nc3cc(OC)ccc3OC)n(Cc3ccc(Cl)cc3)c(=O)c2n1	0	0	-	-	0
Cc1ccc(Nc2nnc(C)c3ccccc23)c(C)c1	-	0	-	0	0
O=C(NC1CC1)c1cccc(NC(=O)C2CC2)c1	-	0	-	0	-80.9
Oc1c(C(Nc2ccccn2)c2ccccc2F)ccc2cccnc12 (stereo not given)	0	0	-	-	-95.4
O=C(N/N=C/c1ccccc1)c1[nH]c2ccc(Br)cc2c1-c1ccccc1	0	0	0	?	-99
Cc1ccc(S(=O)(=O)N2CCCc3cc(NC(=O)c4ccc(F)c(F)c4)ccc32)cc1	0	0	-	-	0
COc1nc(Nc2ccc(O)cc2)nc(OC(C(F)(F)F)C(F)(F)F)n1	0	?	0	?	?
COc1ccc(C2=NN(CCC(=O)NC3CCCCC3C)C(=O)CC2)cc1 (stereo not given)	-	0	-	-	0
Cn1c(N)c(C(C[N+](=O)[O-])c2ccccc2Cl)c(=O)n(C)c1=O (stereo not given)	-	0	-	0	0
O=C(N/C(=C/c1cccc(Br)c1)c1nc(=S)[nH][nH]1)c1ccccc1	?	0	0	0	0
O=C(Nc1ccc(S(=O)(=O)N2CCc3ccccc32)cc1)c1ccco1	0	?	0	8.9µM	-81
Cc1cccc(NC(=O)c2cccc(NC(=O)c3ccco3)c2)c1	-	0	-	0	0
Cc1c(C(=O)NC2CCC(C)CC2)oc2ccccc12 (stereo not given)	0	0	0	0	0
CC(=O)Nc1ccc(-c2sc(Nc3cccc4ccccc34)n[n+]2-c2ccccc2)cc1	0	0	0	0	0
Cc1c(Cl)cccc1NC(=O)c1ccc2c(c1)CCN2S(=O)(=O)c1ccccc1	0	0	-	-	0
Nc1c(C(=O)Nc2ccccc2)sc2nc3c(c(-c4ccco4)c12)CCC3	?	?	0	10µM	0
COc1ccc(C(=O)c2coc3ccc(O)c(CN4CCCCC4)c23)cc1	0	0	40µM	0	0
Oc1ccc(/C=N/Nc2ccnc3cc(Cl)ccc23)c(O)c1	0	0	0	10µM	0
c1ccc(-c2noc(-c3ccc4ccccc4c3)n2)nc1	0	4µM	0	?	-
SMILES	AmpC detergent	FMDV antiviral	AmpC no deterg	HCV inh	HCMV inh
COc1ccc(OCc2cc(C(=O)NCCN3CCCc4ccccc43)no2)c(Cl)c1	0	0	0	11µM	0
COc1cccc(C(=O)Nc2ccc(N3CCN(C(=O)c4cccs4)CC3)cc2)c1	0	32µM	0	?	0
CCN1CCC(N(Cc2ccc(F)cc2)C(=O)Nc2cccc(C(F)(F)F)c2)CC1	0	0	-	-	0
CC(NC(=O)CN1C(=O)NC(C)(c2cccc3ccccc23)C1=O)c1ccccc1 (stereo not given)	?	0	0	?	0
COc1cccc(CN2CCC(n3cc(C(=O)N4CCCCC4)nn3)CC2)c1OC	-	0	-	-	-
CN1C(=O)c2ccc(NC(=O)c3ccc(Cl)cc3Cl)cc2C1=O	0	0	0	0	0
COc1ccccc1-c1csc2ncnc(Sc3nnnn3C)c12	0	?	0	-	-73.8
CCN1CCN(c2ccc(S(=O)(=O)N3CCCCC3)cc2NC(=O)COc2ccc(Cl)c(C)c2)CC1	0	0	0	11.2µM	0
COc1ccc2c(c1)C(n1c(C)ccc1C)C(=O)N2Cc1ccc(Cl)nc1 (stereo not given)	-	-	-	-	0
CCN(CC)S(=O)(=O)c1ccc(NN=C(C#N)C#N)cc1	0	10µM	0	?	?
COc1cccc(CNC(=O)c2cc3c(C)nc4ccccc4c3o2)c1	?	22µM	0	6.3µM	?
O=C(C1CCN(S(=O)(=O)c2ccccc2F)CC1)N1CCc2ccccc21	0	0	0	0	-68
CNc1ccc(Br)cc(C(=O)/C=C/c2ccc(Cl)cc2Cl)c1=O	0	10µM	0	?	0
COc1cc(/C=C/C(=O)OCC(=O)NC(=O)NC(C)C)ccc1OCC#N	0	0	0	?	0
O=C(CNC(=O)c1cccc(S(=O)(=O)N2CCc3ccccc32)c1)Nc1ccccc1Br	-	0	-	?	-83
CC(C)(C)c1ccc(C(=O)NNC(=S)NC(=O)c2cccnc2)cc1	0	0	0	?	?
COc1cc2c(cc1OC)C(C)N(C(=O)C(NC(=O)c1ccccc1)C(C)C)CC2 (stereo not given)	0	0	0	?	0
CCOC(=O)c1cccc(NC(=O)CSc2nc3cccnc3n2C)c1	?	17.8µM	0	?	?
C/C(=N\Nc1cc(C)nc(-c2ccccc2O)n1)c1ccccc1O	0	0	0	11µM	0
Cc1ccc2nc(NC(=O)CSCC(=O)OCC(=O)c3ccc(Br)cc3)sc2c1	0	7.9µM	0	0	0
O=C(O)Cc1ccc(C(=O)CSc2ccccc2)s1	0	0	?	0	0
CC(=O)c1cccc(Nc2nc(-c3ccccc3)nc3ccccc23)c1	0	?	0	10µM	0
CC1CCCN(C(=O)Nc2ccc([N+](=O)[O-])cc2)C1 (stereo not given)	-	-	-	-	0
CCC(C)(C)C1CCC2(CC1)NC(=O)N(CC(=O)NCCc1c[nH]c3ccccc13)C2=O (stereo not given)	0	?	0	0	0
CCc1cc2c(cc3c(=O)n(CC(=O)NC4CCC(C)CC4)ncn32)s1 (stereo not given)	0	0	-	-	0
O=C(CCCN1C(=O)/C(=C\c2cccs2)SC1=S)Nc1ccc(O)cc1	0	0	0	?	-99.1
Cc1ccc(NC(=O)COC(=O)c2ccc[n+]([O-])c2)c(Br)c1	-	0	0	0	0
CC(=O)c1sc(NC(=O)CCS(=O)(=O)c2ccc(Cl)cc2)nc1C	0	0	0	1.12µM	0
N#CC(C#N)=NNc1ccc([N+](=O)[O-])cc1	0	0	0	11.2µM	-90.5

Compound activity (PubChem BioAssay)
